Data reported in PubChem BioAssay (EPA / NIEHS).
Results filed as inconclusive are left out. Active and inactive are the calls of the source. The calls were made as follows, unless noted: active = hit-call score of the fitted dose curve at least 0.9, where 1 is the maximum; inactive = score below 0.9.

Columns and labels:
[1] = target: Paired box protein Pax-6 (Homo sapiens) (UniProt P26367); test: ATG_Pax6_CIS: Attagene CIS-FACTORIAL HepG2 Assay for human Paired Box 6 (PAX6) (AID 2282956); settings: HepG2 CIS-FACTORIAL PAX6 reporter transcription, RNA readout; actives raise or lower the signal
Paired box protein Pax-6 (Homo sapiens), sequence (P26367 whole entry, looked up): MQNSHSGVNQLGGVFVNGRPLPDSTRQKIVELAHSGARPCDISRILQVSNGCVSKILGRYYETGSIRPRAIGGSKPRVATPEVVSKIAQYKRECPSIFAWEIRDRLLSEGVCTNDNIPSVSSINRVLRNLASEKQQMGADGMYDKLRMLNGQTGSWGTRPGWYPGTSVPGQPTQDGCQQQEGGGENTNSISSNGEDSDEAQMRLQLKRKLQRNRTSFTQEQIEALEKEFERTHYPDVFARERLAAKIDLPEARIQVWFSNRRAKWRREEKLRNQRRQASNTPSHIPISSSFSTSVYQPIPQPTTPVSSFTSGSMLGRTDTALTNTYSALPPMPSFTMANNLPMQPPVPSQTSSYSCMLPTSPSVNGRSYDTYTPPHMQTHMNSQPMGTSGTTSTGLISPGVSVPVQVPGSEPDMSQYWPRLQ
Procedure, shortened: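 Transient MRTU transfection of HepG2 → compound exposure 24 h → TriZol RNA, oligo(dT) RT → PCR, 6-FAM primer extension, HpaI cut → capillary electrophoresis; activity fitted both directions against DMSO.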

[2] = ATG_PXRE_CIS: Attagene CIS-FACTORIAL HepG2 Assay for human Pregnane X Receptor Element (PXRE) (AID 2282957); settings: HepG2 Attagene CIS-FACTORIAL PXRE reporter, mRNA; actives raise or lower the signal
Procedure, shortened: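 Transfect HepG2 with MRTUs (cis promoter elements); dose chemical, incubate 24 h; isolate RNA, RT with oligo(dT), PCR, 6-FAM label, HpaI cut, CE. Gain/loss fit vs DMSO.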

[3] = ATG_PPRE_CIS: Attagene CIS-FACTORIAL HepG2 Assay for human Peroxisome Proliferator-activated Response Element (PPRE) (AID 2282958); settings: HepG2 PPRE cis-element reporter, Attagene transcription factor profiling; actives raise or lower the signal
Procedure, shortened: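 In this cell-based multiplex, a PPRE cis element drives a reporter sequence in transiently transfected HepG2 cells. Following 24 h treatment, labeled cDNA amplicons are sized and quantified by capillary electrophoresis, with DMSO defining baseline.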

[4] = ATG_Sox_CIS: Attagene CIS-FACTORIAL HepG2 Assay for human SRY-box transcription factor (SOX) (AID 2282960); settings: HepG2 Attagene cis-factorial SOX reporter, mRNA; actives raise or lower the signal
Procedure, shortened: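 Measures mRNA induction of a SOX1-associated reporter in HepG2 after 24 h dosing. Fluorescently labelled RT-PCR fragments are separated by capillary electrophoresis, and gain or loss relative to DMSO control is fitted.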

[5] = target: Transcription factor Sp1 (Homo sapiens) (UniProt P08047); test: ATG_Sp1_CIS: Attagene CIS-FACTORIAL HepG2 Assay for human Specificity Protein 1 (Sp1) (AID 2282961); settings: HepG2 Sp1 cis-reporter transcription, actives raise or lower the signal
Transcription factor Sp1 (Homo sapiens), sequence (P08047 whole entry, looked up): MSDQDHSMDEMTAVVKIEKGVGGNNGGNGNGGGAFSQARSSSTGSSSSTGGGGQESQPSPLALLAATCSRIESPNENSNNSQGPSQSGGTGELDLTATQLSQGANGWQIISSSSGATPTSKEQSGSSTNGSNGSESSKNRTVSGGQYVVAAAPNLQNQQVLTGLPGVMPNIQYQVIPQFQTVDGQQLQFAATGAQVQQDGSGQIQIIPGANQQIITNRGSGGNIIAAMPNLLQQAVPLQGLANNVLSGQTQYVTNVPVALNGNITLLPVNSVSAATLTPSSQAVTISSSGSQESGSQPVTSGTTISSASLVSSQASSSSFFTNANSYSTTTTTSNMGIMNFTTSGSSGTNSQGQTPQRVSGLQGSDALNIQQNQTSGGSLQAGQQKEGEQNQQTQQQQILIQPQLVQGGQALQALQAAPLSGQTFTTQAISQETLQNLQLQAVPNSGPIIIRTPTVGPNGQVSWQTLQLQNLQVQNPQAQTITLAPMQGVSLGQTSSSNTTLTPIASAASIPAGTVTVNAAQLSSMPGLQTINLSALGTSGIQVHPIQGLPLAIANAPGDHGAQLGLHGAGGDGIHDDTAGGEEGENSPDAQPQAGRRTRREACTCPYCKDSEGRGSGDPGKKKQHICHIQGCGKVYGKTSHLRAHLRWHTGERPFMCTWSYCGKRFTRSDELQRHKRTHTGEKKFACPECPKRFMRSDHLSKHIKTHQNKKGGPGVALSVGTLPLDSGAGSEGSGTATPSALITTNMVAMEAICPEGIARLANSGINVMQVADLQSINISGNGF
Procedure, shortened: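 Cells: HepG2, transiently transfected with cis-regulated multiplexed reporters. Exposure: 24 h. Detection: reporter transcripts amplified, fluorescently labeled, restriction-digested and sized by capillary electrophoresis. Analysis: bidirectional fit relative to DMSO.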

[6] = ATG_SREBP_CIS: Attagene CIS-FACTORIAL HepG2 Assay for human Sterol Regulatory Element Binding (SREBP) (AID 2282962); settings: HepG2 Attagene cis-factorial SREBP reporter, mRNA; actives raise or lower the signal
Procedure, shortened: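 Transfected HepG2 (cis-regulated reporter library, endogenous TFs) → compound 24 h → total RNA → oligo(dT) RT → reporter-specific PCR → FAM primer extension, HpaI cut → CE fluorescence. Fit bidirectional vs DMSO.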

[7] = target: Signal transducer and activator of transcription 3 (Homo sapiens) (UniProt P40763); test: ATG_STAT3_CIS: Attagene CIS-FACTORIAL HepG2 Assay for human Signal Transducer and Activator of Transcription 3 (STAT3) (AID 2282963); settings: HepG2, Attagene cis-factorial STAT3 reporter transcription; actives raise or lower the signal
Signal transducer and activator of transcription 3 (Homo sapiens), sequence (P40763 whole entry, looked up): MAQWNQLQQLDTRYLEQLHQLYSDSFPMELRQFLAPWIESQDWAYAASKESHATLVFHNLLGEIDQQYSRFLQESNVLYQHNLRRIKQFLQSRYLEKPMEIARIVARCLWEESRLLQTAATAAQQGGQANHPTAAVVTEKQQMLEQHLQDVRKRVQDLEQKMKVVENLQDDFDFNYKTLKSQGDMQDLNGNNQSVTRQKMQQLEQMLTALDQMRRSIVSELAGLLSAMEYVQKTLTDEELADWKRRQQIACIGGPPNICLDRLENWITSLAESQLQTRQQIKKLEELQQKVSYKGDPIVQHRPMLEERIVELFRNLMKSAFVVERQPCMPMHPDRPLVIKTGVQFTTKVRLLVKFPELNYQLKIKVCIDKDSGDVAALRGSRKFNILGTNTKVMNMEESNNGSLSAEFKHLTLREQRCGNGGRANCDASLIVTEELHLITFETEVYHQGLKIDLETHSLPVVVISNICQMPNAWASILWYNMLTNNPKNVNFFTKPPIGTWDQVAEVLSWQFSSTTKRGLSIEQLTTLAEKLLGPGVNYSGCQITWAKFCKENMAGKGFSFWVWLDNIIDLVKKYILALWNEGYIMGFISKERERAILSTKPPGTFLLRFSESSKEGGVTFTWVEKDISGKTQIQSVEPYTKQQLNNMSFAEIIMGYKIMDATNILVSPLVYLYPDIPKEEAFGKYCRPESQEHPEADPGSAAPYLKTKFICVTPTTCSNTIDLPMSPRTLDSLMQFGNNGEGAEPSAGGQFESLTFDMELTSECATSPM
Procedure, shortened: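 HepG2 cells transiently transfected with multiple cis-element-driven reporter units report endogenous transcription factor activity. After 24 h compound exposure, reporter mRNA is measured by RT-PCR, 6-FAM labelling, HpaI digestion and capillary electrophoresis. Fitted bidirectionally versus DMSO.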

[8] = ATG_TA_CIS: Attagene CIS-FACTORIAL HepG2 Assay for human TA Basal Promoter (AID 2282964); settings: HepG2 Attagene CIS-factorial TA basal promoter reporter; actives raise or lower the signal
Procedure, shortened: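 HepG2 cells transiently transfected with multiple reporter units under cis promoter elements, reporting endogenous transcription factor activity; this endpoint tracks the TA basal promoter as background control. Reporter mRNA after 24 h dosing measured by RT-PCR/capillary electrophoresis; bidirectional fits versus DMSO.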

[9] = ATG_TCF_b_cat_CIS: Attagene CIS-FACTORIAL HepG2 Assay for human T-Cell-Factor with beta-catenin (TCF/b-cat) (AID 2282965); settings: HepG2 TCF/beta-catenin cis-reporter transcription, actives raise or lower the signal
Procedure, shortened: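 HepG2 cells transiently transfected with cis-promoter-driven multiplexed reporter units; reporter mRNA measured 24 h after dosing by RT-PCR, FAM labelling, HpaI digestion and capillary electrophoresis. Bidirectional fitting relative to DMSO baseline.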

[10] = ATG_TAL_CIS: Attagene CIS-FACTORIAL HepG2 Assay for human TAL Basal Promoter (AID 2282966); settings: HepG2 Attagene cis-factorial TAL promoter reporter; actives raise or lower the signal;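 also: background control endpoint measuring basal TAL promoter reporter mRNA not a specific factor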
Procedure, shortened: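 Fluorescence of labelled reporter cDNA fragments, resolved by capillary electrophoresis, gave the readout. Human HepG2 liver cells carried transiently transfected cis-element reporter units and were treated for 24 hours; activity was fitted bidirectionally against DMSO.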

[11] = ATG_TGFb_CIS: Attagene CIS-FACTORIAL HepG2 Assay for human Transforming Growth Factor (TGF) (AID 2282967); settings: HepG2 Attagene CIS TGFb reporter, mRNA transcription; actives raise or lower the signal
Procedure, shortened: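 HepG2 cells transiently transfected with cis-promoter-driven multiple reporter units measure endogenous TF activity; reporter mRNA quantified at 24 h by RT-PCR, FAM labeling, HpaI digestion and capillary electrophoresis. Bidirectional fit vs DMSO.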

[12] = ATG_VDRE_CIS: Attagene CIS-FACTORIAL HepG2 Assay for human Vitamin D Receptor Element (VDRE) (AID 2282968); settings: HepG2 VDRE cis-reporter transcription, actives raise or lower the signal
Procedure, shortened: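 Transiently transfected HepG2 cells carrying cis-regulated reporter transcription units were exposed for 24 h. Reporter mRNA was measured by RT-PCR with fluorescent labelling and capillary electrophoresis, and fitted in both directions against DMSO.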

[13] = target: Nuclear receptor subfamily 1 group I member 3 (Homo sapiens) (UniProt Q14994); test: ATG_CAR_TRANS: Attagene TRANS-FACTORIAL HepG2 Assay for human Constitutive Androstane Receptor (CAR) (AID 2282969; active = hit-call score of the fitted dose curve at least 0.9, where 1 is the maximum;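 also: activators raise reporter mRNA above DMSO so AC50 marks induction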); settings: HepG2 Attagene TRANS-FACTORIAL CAR reporter
Nuclear receptor subfamily 1 group I member 3 (Homo sapiens), sequence (Q14994 whole entry, looked up, the tested form may be a part): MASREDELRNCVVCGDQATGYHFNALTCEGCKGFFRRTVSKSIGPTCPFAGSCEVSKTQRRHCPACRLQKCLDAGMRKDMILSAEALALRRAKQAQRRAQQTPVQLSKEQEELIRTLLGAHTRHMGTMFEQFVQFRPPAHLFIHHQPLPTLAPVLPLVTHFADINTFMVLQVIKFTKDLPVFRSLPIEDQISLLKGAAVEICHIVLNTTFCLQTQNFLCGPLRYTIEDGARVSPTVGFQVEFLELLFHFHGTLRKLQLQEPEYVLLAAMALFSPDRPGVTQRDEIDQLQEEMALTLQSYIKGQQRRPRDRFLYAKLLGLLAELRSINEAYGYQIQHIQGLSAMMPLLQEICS
Procedure, shortened: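 HepG2 cells transiently transfected with GAL4-UAS reporter units; TRANS format reads activity of exogenous chimeric NR-Gal4 protein. After 24 h dosing, reporter mRNA quantified by RT-PCR, 6-FAM labelling and capillary electrophoresis; gain of signal fitted against DMSO.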

[14] = target: Estrogen receptor (Homo sapiens) (UniProt P03372); test: ATG_ERa_TRANS: Attagene TRANS-FACTORIAL HepG2 Assay for human Estrogen Receptor alpha (ERa) (AID 2282970; active = hit-call score of the fitted dose curve at least 0.9, where 1 is the maximum); settings: HepG2 Attagene TRANS ERa GAL4 reporter, mRNA
Estrogen receptor (Homo sapiens), sequence (P03372 whole entry, looked up, the tested form may be a part): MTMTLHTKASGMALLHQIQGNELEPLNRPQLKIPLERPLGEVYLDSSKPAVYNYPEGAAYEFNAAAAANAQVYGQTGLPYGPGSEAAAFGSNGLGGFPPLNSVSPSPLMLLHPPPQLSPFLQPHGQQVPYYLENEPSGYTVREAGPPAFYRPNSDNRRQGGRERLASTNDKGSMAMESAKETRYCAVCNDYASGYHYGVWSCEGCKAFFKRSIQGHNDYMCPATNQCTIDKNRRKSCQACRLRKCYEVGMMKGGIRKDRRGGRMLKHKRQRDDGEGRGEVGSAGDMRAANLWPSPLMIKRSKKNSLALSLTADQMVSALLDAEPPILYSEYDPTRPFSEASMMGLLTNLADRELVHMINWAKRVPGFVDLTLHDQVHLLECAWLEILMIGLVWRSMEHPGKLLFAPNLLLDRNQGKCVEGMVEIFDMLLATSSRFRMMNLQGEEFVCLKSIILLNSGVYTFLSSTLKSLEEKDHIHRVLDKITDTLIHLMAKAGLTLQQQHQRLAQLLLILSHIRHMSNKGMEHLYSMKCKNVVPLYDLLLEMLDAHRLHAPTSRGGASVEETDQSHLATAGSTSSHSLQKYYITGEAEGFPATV
Procedure, shortened: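 Human liver HepG2, transient transfection of multiple GAL4-UAS reporter units; TRANS format (exogenous NR-Gal4 chimera). 24 h dosing. Readout: reporter mRNA, RT-PCR, 6-FAM primer extension, HpaI digest, capillary electrophoresis. Positive direction vs DMSO.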

[15] = target: X-box-binding protein 1 (Homo sapiens) (UniProt P17861); test: ATG_Xbp1_CIS: Attagene CIS-FACTORIAL HepG2 Assay for human X-box Binding Protein 1 (XBP1) (AID 2282972); settings: HepG2 XBP1 cis-element reporter, Attagene multiplex; actives raise or lower the signal
X-box-binding protein 1 (Homo sapiens), sequence (P17861 whole entry, looked up): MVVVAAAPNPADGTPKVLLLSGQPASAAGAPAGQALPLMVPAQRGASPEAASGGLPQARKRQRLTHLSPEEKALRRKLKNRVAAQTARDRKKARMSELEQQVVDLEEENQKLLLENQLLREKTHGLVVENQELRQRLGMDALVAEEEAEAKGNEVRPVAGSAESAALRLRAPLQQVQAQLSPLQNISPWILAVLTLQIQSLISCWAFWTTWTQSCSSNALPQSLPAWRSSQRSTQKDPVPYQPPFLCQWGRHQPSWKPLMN
Procedure, shortened: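 HepG2, transient MRTU transfection (cis-promoter driven), 24 h compound exposure. Total RNA → oligo(dT) RT → PCR → 6-FAM labeling → HpaI cut → CE. Bidirectional fit vs DMSO.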

[16] = ATG_GAL4_TRANS: Attagene TRANS-FACTORIAL HepG2 Assay for GAL4 (Internal Marker) (AID 2282976; active = hit-call score of the fitted dose curve at least 0.9, where 1 is the maximum); settings: HepG2 Attagene TRANS GAL4 internal marker reporter
Procedure, shortened: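 First, HepG2 cells were transfected with reporter units under GAL4-UAS control. Next, they were treated with chemical for 24 h. Finally, RNA was reverse-transcribed, PCR-amplified, FAM-labelled and resolved by capillary electrophoresis, with induction scored against DMSO.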

[17] = target: Estrogen-related receptor gamma (Homo sapiens) (UniProt P62508); test: ATG_ERRg_TRANS: Attagene TRANS-FACTORIAL HepG2 Assay for human Estrogen-Related Receptor gamma (ERRg) (AID 2282977; active = hit-call score of the fitted dose curve at least 0.9, where 1 is the maximum;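 also: hits increase reporter signal over DMSO so potencies reflect activators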); settings: HepG2 Attagene TRANS reporter, ERRg transactivation
Estrogen-related receptor gamma (Homo sapiens), sequence (P62508 whole entry, looked up, the tested form may be a part): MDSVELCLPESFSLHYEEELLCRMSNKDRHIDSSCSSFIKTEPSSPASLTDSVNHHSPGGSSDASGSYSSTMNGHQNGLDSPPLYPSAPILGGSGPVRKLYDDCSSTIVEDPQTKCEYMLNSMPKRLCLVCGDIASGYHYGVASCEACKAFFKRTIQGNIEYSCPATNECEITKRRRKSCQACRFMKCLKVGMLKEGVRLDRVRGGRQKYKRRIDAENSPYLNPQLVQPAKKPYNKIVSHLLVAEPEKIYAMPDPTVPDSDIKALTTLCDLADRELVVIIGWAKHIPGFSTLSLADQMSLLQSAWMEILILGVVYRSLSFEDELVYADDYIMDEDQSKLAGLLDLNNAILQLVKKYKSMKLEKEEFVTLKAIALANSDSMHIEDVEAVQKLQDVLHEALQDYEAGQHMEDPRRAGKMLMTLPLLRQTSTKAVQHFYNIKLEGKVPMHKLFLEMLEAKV
Procedure, shortened: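 HepG2 cells transiently transfected with multiplexed GAL4-UAS reporter units driven by chimeric NR-Gal4 proteins; 24 h exposure. Reporter mRNA quantified by RT-PCR, fluorescent labelling, HpaI digestion and capillary electrophoresis; gain of signal vs DMSO.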

[18] = ATG_RORE_CIS: Attagene CIS-FACTORIAL HepG2 Assay for human RAR-related Orphan Receptor Element (RORE) (AID 2282959); settings: HepG2 Attagene cis-factorial RORE reporter, mRNA; actives raise or lower the signal
Procedure, shortened: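 Endogenous factor activity at a cis response element is read as reporter transcript levels in HepG2 cells, 24 h post-dose. Transcripts are quantified by RT-PCR with capillary electrophoresis, and data fitted in both directions against DMSO.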

[19] = target: Steroid hormone receptor ERR1 (Homo sapiens) (UniProt P11474); test: ATG_ERRa_TRANS: Attagene TRANS-FACTORIAL HepG2 Assay for human Estrogen-Related Receptor alpha (ERRa) (AID 2282971; active = hit-call score of the fitted dose curve at least 0.9, where 1 is the maximum); settings: HepG2 Attagene TRANS reporter, ERRa transactivation
Steroid hormone receptor ERR1 (Homo sapiens), sequence (P11474 whole entry, looked up, the tested form may be a part): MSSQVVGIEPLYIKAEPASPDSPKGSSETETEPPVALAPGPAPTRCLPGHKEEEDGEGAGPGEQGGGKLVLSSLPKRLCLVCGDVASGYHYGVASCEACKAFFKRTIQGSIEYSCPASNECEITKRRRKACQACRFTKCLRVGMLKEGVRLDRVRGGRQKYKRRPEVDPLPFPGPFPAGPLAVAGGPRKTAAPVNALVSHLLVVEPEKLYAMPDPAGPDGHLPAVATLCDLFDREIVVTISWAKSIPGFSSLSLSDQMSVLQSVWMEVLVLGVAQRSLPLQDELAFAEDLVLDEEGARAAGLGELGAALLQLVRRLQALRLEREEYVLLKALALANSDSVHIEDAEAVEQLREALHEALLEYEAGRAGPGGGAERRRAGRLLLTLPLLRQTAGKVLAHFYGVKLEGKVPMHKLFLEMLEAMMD
Procedure, shortened: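 Reporter transcript induction was quantified by RT-PCR and capillary electrophoresis of FAM-labelled, HpaI-cut products after 24 h treatment of HepG2 cells carrying transiently transfected GAL4-UAS reporter units and an exogenous ERRa-Gal4 fusion; activity scored as increase over DMSO.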

[20] = ATG_M_19_TRANS: Attagene TRANS-FACTORIAL HepG2 Assay for M19 Transcription Factor (Internal Marker) (AID 2282974; active = hit-call score of the fitted dose curve at least 0.9, where 1 is the maximum); settings: HepG2 Attagene TRANS-FACTORIAL M19 internal marker reporter
Procedure, shortened: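 Reporter mRNA induction was measured in transfected HepG2 cells 24 h after dosing. Endpoint fitted upward relative to DMSO and serves as a background control within the multiplexed TRANS panel.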

Measured: AC50

O=C1CCCCCN1SSN1CCCCCC1=O
active: [1] 156 µM | [4] 183 µM | [5] 167 µM | [6] 161 µM | [15] 187 µM
not listed: [18] | [19] | [20]
inactive: all other assays above

O=c1cc[nH]c(=S)[nH]1
not listed: [6] | [7] | [12] | [13] | [15] | [16] | [20]
inactive: all other assays above

CC(C)CCCCCOC(=O)CCS
active: [2] 6.6 µM
not listed: [13] | [16] | [17] | [18] | [19]
inactive: all other assays above

O=C1CCCN1CCO
not listed: [6] | [16] | [17] | [19] | [20]
inactive: all other assays above

CC(CC=O)CCCC(C)(C)O (centres undefined)
active: [2] 41.2 µM
not listed: [6] | [11] | [12] | [13] | [19]
inactive: all other assays above

CCCCCCCCO[C@@H]1O[C@H](CO)[C@@H](O)[C@H](O)[C@H]1O
not listed: [9] | [13] | [14] | [17] | [18] | [19]
inactive: all other assays above

O=C1C(N(CO)C(=O)NCO)N(CO)C(=O)N1CO (centres undefined)
not listed: [3] | [17] | [19] | [20]
inactive: all other assays above

CC(C)(c1cc(Br)c(OCCO)c(Br)c1)c1cc(Br)c(OCCO)c(Br)c1
inactive: [3] | [4] | [5] | [7] | [14] | [20]
active: [1] 17.4 µM | [2] 0.484 µM | [6] 18 µM | [8] 15.3 µM | [10] 27 µM | [12] 1.22 µM | [15] 30.1 µM

O=C1CCCCCCCCCCCCCCCO1
active: [6] 100 µM
not listed: [11] | [12] | [16] | [17] | [18] | [20]
inactive: all other assays above

CCN(CC)c1ccc(C(=O)c2ccccc2C(=O)O)c(O)c1
active: [2] 1.09 µM | [12] 1.7 µM
not listed: [3] | [13] | [15] | [16] | [17] | [19] | [20]
inactive: all other assays above

COC(=O)c1ccc2cc(C(=O)OC)ccc2c1
not listed: [9] | [11] | [12] | [13] | [16] | [18] | [20]
inactive: all other assays above

O=CC1CC1
not listed: [11] | [13] | [14] | [17] | [18] | [19]
inactive: all other assays above

CC(C)COC(=O)C=Cc1ccccc1
active: [2] 27.2 µM | [14] 71.6 µM
not listed: [3] | [13] | [17] | [19] | [20]
inactive: all other assays above

CCCCCCCCCCCCCCCC[N+](C)(C)CC
active: [9] 5.99 µM | [12] 9.07 µM | [17] 9.59 µM
not listed: [6] | [13] | [14] | [16] | [18] | [20]
inactive: all other assays above

CC(=O)OC1C2(C)CCC(C2)C1(C)C (centres undefined)
not listed: [12] | [13] | [16] | [18] | [19] | [20]
inactive: all other assays above

CC(C)=CCCC(C)C=O (centres undefined)
active: [2] 8.29 µM | [12] 32 µM
not listed: [11] | [16] | [17] | [18] | [19]
inactive: all other assays above

CC(C)CC(O)Cc1ccccc1 (centres undefined)
active: [2] 71.6 µM
not listed: [8] | [17] | [18] | [19]
inactive: all other assays above

CCOC(F)(F)C(F)(F)C(F)(F)C(F)(F)F
not listed: [11] | [13] | [14] | [17] | [18] | [19] | [20]
inactive: all other assays above
